Reference: the OligoGym collection

biological target: PTGFRN; test: pooled miR-30 sensor sort-seq; sequence = guide strand; details: shRNA

| Sequence | sensor-assay potency score (higher = more potent) |
| --- | --- |
| TTTTCTTTGCTAACATCCCGAA | -0.589 |
| TTTCTTTGCTAACATCCCGAAC | -1.24 |
| TTTTCTTGGATTTCCTGCCAGT | -0.278 |
| TTGGAGAAGACATCCTTGCTTT | -0.201 |
| TTAAATATAGGACCTGAGGTTT | -1.13 |
| TATTTTAGCGTCCAGTCCCCGT | -1.12 |
| TTGGTCTGAAGGCTGGACGTTC | -0.683 |

biological target: PTGFR; test: as above; details: shRNA

| Sequence | sensor-assay potency score (higher = more potent) |
| --- | --- |
| TTGTAGAAACACCAGGTCCTCG | -0.683 |
| TAACTAACTGAAATATTGCCAA | -0.195 |
| TCTGTGTTGTAGAAACACCAGG | -1.29 |
| TTGACTGGCAAGCTTATAGAGA | -0.966 |
| TTTGATGTCTTCTGTGTTGTAG | 0.583 |
| TTGCACAACAATGAAACACCAA | 0.0591 |
| TTTGTGACTCCAATACACCGCT | -0.161 |
| TTGTGTTTGAAAGAAGCGCAGC | -0.804 |
| TTTAATGGAACTAAGCTCCCAA | 0.844 |
| TTTTATAGTCTCGATGTCCAAG | -0.668 |
| TGCACAACAATGAAACACCAAG | -1.45 |
| TTTGACAAATTTCAAAACCTGA | -0.803 |

biological target: PTH2R; test: as above; details: shRNA

| Sequence | sensor-assay potency score (higher = more potent) |
| --- | --- |
| TAAATAAACATCACAACAGCAA | -0.154 |
| TTTCAGCACAAGGACAATCTGC | -0.513 |
| TAGAATATCATCTCCCTGCCTC | -0.315 |
| TAAGCTGTGCATAAAATCCCAT | -0.0361 |
| TAGCTGCTAAGATCGGTGCTTG | -0.715 |
| TATATTGTGATTTGTCCACAGA | -0.718 |
| TTTGCCAGAGATAAGCACCATG | -0.588 |
| TTTAGATCCTAATTGCTCCTAT | 0.713 |
| TAGAACTCTAACCGTATTCAGA | -0.533 |
| TTAAGTAACACCTTAACTGAAT | -1.01 |
| TAGTGCAATGCAATCGTCTGAA | -0.115 |
| TAAACTACTCCATTGACACTTG | -0.214 |

biological target: PTPN7; test: as above; details: shRNA

| Sequence | sensor-assay potency score (higher = more potent) |
| --- | --- |
| TTTGTCTGTCATAAATGCCAGC | -0.867 |
| TAGAACAGGAAACTGAAGCTCA | 0.0685 |
| TTGGCATTGATGTAATCTCCGT | -0.978 |
| TCTTGCCACACCATCTCCCAGA | -0.679 |
| TCTTCTTCCAGTTGCTTGGGGC | -0.37 |
| TAGACAGACACGGCTCTGGGGA | -0.764 |
| TTCTGGTGTCTGATGGTCTGGC | -0.217 |
| TTCTCCTCGGGCTTTCAGCTGT | -0.819 |
| TTGTCCTTACTGCTGCTGCTTC | -0.729 |
